High-throughput results as filed in PubChem BioAssay.
Compounds with a hit are over-represented: about 19% of the library has one in this group of screens.
HT1080 IDH1KD tx: qHTS for induction of synthetic lethality in tumor cells producing 2HG: qHTS for the HT-1080-IDH1KD cell line; HT-1080 IDH1 knockdown viability, ATP luminescence, 48 h; Potency, µM (titrated, usually from 46.1 µM), without a hit: at the top dose activity, negative = toxicity, actives largely listed as cytotoxic; hit rate 2% among 360,000; AID 686971, 2013;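 further: 0% = DMSO wells and -100% = cell-free medium wells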
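Luminescent ATP read-out (CellTiter-Glo, 10 min at room temperature) after 48 h compound exposure at 37 °C gave viability of IDH1-knockdown HT-1080 cells. Activity was normalised to DMSO and cell-free wells, then fitted as concentration-response curves.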
KB-V1 cytotox: qHTS assay for MDR1-selective chemotherapeutics: Primary screen using the drug-selected MDR subline cells KB-V1; KB-V1 MDR cells viability, CellTiter-Glo, 72 h; hit rate 3.4% among 400,000; Potency, µM (titrated, usually from 46.1 µM), most hits filed as cytotoxic; further: nearly all actives have a fitted effect of over 60% in size
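Luminescent ATP read-out (CellTiter-Glo, 10 min) measures survival of drug-selected KB-V1 MDR cells after 72 h, 37 degrees C compound exposure. Medium: phenol-red-free DMEM, 10% FBS. Values from fitted concentration-response curves.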
DT40 TDP1 no CPT: qHTS for Inhibitors of human tyrosyl-DNA phosphodiesterase 1 (TDP1): qHTS in cells in absence of CPT; hit rate 15% among 420,000; Potency, µM (highest dose often 46.2 µM), inactives show at the highest dose activity change, negative = growth inhibition, hits mostly inhibitors; DT40 Tdp1-/- hTDP1 cells, no CPT, ATP luminescence, 48 h; further: nearly all actives have a fitted effect of over 55% in size
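Luminescent ATP content (CellTiter-Glo) served as the growth readout. Knockout chicken DT40 cells expressing human TDP1 were exposed to compounds without camptothecin for a minimum 48 hr at 37 °C.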
HT1080NT lethal: qHTS for induction of synthetic lethality in tumor cells producing 2HG: qHTS for the HT-1080-NT fibrosarcoma cell line | AID 686970, 2013 | Potency, µM (titrated, usually from 46.1 µM), for inactives: top-dose activity, negative = less viability, usual class: cytotoxic | HT-1080-NT fibrosarcoma viability, CellTiter-Glo ATP luminescence, 48 h | hit rate 1.6% among 360,000;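 further: NT is the 2HG producing partner of a matched IDH1 knockdown line; 0% = DMSO-treated cells and -100% = media-only wells without cells; nearly all actives have a fitted effect of over 55% in size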
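750 cells/well, RPMI + 5% FBS; 2 h settle, compound pin-transfer, 48 h at 37 degrees C. CellTiter-Glo 10 min RT, luminescence. Normalized to DMSO and media-only wells.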
DT40 TDP1 CPT: qHTS for Inhibitors of human tyrosyl-DNA phosphodiesterase 1 (TDP1): qHTS in cells in presence of CPT. chicken DT40 Tdp1-/-;hTDP1 cells + 20 nM CPT, ATP luminescence, 48 h. Potency, µM (highest dose often 46.2 µM), inactives show top-dose activity change, negative = growth inhibition, actives largely listed as inhibitors. hit rate 12% among 420,000. AID 686979, 2013; further: nearly all actives have a fitted effect of over 55% in size
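Cell growth measured by CellTiter-Glo luminescence after a minimum 48 h, 37 C compound exposure with 20 nM CPT in Tdp1-knockout DT40 cells stably expressing hTDP1, seeded 400/well; qHTS titration format.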
KB-3-1 tox: qHTS assay for MDR1-selective chemotherapeutics: Primary screen using the parental adenocarcinoma cell KB-3-1; KB-3-1 viability, CellTiter-Glo ATP luminescence, 72 h; Potency, µM (highest dose often 46.1 µM), usual class: cytotoxic; hit rate 1.4% among 400,000; AID 1347075, 2019; further: nearly all actives have a fitted effect of over 60% in size
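Parental KB-3-1 adenocarcinoma cells in phenol-red-free DMEM with 10% FBS were pin-treated with compounds at several concentrations, incubated 72 h at 37 °C, and viability read by CellTiter-Glo luminescence; concentration-effect curves were fitted after normalization.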
* = called active by the depositor; [ ] = dose if it differs, or a comment. The call rests on the fitted dose curve; in most records, active means well fitted curve in the direction sought with a large enough effect; inconclusive means small, poorly fitted or top-dose-only effect, or another doubt; inactive means no such curve, though single readings can be large; an effect the other way counts as inactive or inconclusive. Unless noted, on the % scale 0 is the no-effect control and ±100 the full control effect; potency means the concentration at half of the fitted maximal effect.

What do the screens show for `COc1ccccc1N1CCN(C(=O)c2c(C)cc(=O)oc2C)CC1`?
HT1080 IDH1KD tx: 13%; KB-V1 cytotox: inactive; DT40 TDP1 no CPT: 4%; HT1080NT lethal: 19%; DT40 TDP1 CPT: 2%; KB-3-1 tox: inactive

Results for COc1ccc([C@H]2CC(=O)C=C(c3cc(C)ccc3OC)C2)cc1 ?
HT1080 IDH1KD tx: inconclusive; KB-V1 cytotox: 5.8µM*; DT40 TDP1 no CPT: 6.5µM*; HT1080NT lethal: inconclusive; DT40 TDP1 CPT: 4.1µM*; KB-3-1 tox: 21µM*

What do the screens show for `O=C(Nc1cccc(F)c1)c1ccccc1`?
HT1080 IDH1KD tx: 3%; KB-V1 cytotox: inactive; DT40 TDP1 no CPT: 0%; HT1080NT lethal: -2%; DT40 TDP1 CPT: -29%; KB-3-1 tox: inactive

What do the screens show for `O=Cc1c(N2CCC3(CC2)OCCO3)nc2ccccn2c1=O`?
HT1080 IDH1KD tx: 9%; KB-V1 cytotox: inactive; DT40 TDP1 no CPT: -11%; HT1080NT lethal: 12%; DT40 TDP1 CPT: -17%; KB-3-1 tox: inactive

How did O=[N+]([O-])c1ccc(-c2ccc(/C=N/Nc3nc(N4CCCC4)nc(N4CCCC4)n3)o2)cc1 do in these assays?
HT1080 IDH1KD tx: 7%; KB-V1 cytotox: inactive; DT40 TDP1 no CPT: 4.6µM*; HT1080NT lethal: 2%; DT40 TDP1 CPT: 15µM*; KB-3-1 tox: inactive

How did CCCCNC(=O)c1cccc(-n2c(C)nc3cccnc32)c1 do in these assays?
KB-V1 cytotox: inactive; DT40 TDP1 no CPT: -28%; DT40 TDP1 CPT: -4%; KB-3-1 tox: inactive

What do the screens show for `CC(=O)OC1CCC2C3CCc4cc(OP(=O)(N5CC5)N5CC5)ccc4C3CCC12C` (centres undefined)?
HT1080 IDH1KD tx: 1%; KB-V1 cytotox: inactive; DT40 TDP1 no CPT: inconclusive; HT1080NT lethal: 4%; DT40 TDP1 CPT: inconclusive; KB-3-1 tox: inactive

Results for Cc1sc2nc(CN3CCOCC3)nc(NS(=O)(=O)c3ccccc3)c2c1C ?
HT1080 IDH1KD tx: 14%; KB-V1 cytotox: inactive; DT40 TDP1 no CPT: -6%; HT1080NT lethal: 15%; DT40 TDP1 CPT: -14%; KB-3-1 tox: inactive

How did O=C(CCc1ccccc1)Nc1nnc(-c2ccc3c(c2)CCCC3)o1 do in these assays?
HT1080 IDH1KD tx: -28%; KB-V1 cytotox: inactive; DT40 TDP1 no CPT: inconclusive; HT1080NT lethal: -22%; DT40 TDP1 CPT: 18µM*; KB-3-1 tox: inconclusive

Results for CC1(OC(=O)C2CCCC2)C(=O)C=C2C=C(c3ccsc3)N(C3CCCC3)C=C2C1=O (centres undefined) ?
HT1080 IDH1KD tx: -1%; KB-V1 cytotox: inactive; DT40 TDP1 no CPT: inconclusive; HT1080NT lethal: -11%; DT40 TDP1 CPT: inconclusive; KB-3-1 tox: inactive

How did O=C(Nc1ccc2nc(-c3cccnc3)[nH]c2c1)C1CCCCC1 do in these assays?
HT1080 IDH1KD tx: inconclusive; KB-V1 cytotox: inactive; DT40 TDP1 no CPT: 15µM*; HT1080NT lethal: inconclusive; DT40 TDP1 CPT: inconclusive; KB-3-1 tox: inactive

How did O=C(c1ccc(Br)cc1)c1cc(-c2ccccn2)c(N2CCOCC2)s1 do in these assays?
HT1080 IDH1KD tx: 7%; KB-V1 cytotox: 4.1µM*; DT40 TDP1 no CPT: inconclusive; HT1080NT lethal: -2%; DT40 TDP1 CPT: inconclusive; KB-3-1 tox: inactive

What do the screens show for `O=C(N/N=C/c1c(Cl)cccc1Cl)c1n[nH]c2c1CCCC2`?
HT1080 IDH1KD tx: -1%; KB-V1 cytotox: inactive; DT40 TDP1 no CPT: 12µM*; HT1080NT lethal: 10%; DT40 TDP1 CPT: 23µM*; KB-3-1 tox: inactive

Results for Cc1ccc2c(=O)c(C(=O)c3cccc(Cl)c3)cn(CC(=O)NC3CCCCC3)c2n1 ?
KB-V1 cytotox: inactive; DT40 TDP1 no CPT: -6%; DT40 TDP1 CPT: -17%; KB-3-1 tox: inactive

Results for CC[C@H]1C=C[C@@H](C(C(=O)OC)C(=O)OC)CN1C(C)=O ?
HT1080 IDH1KD tx: 9%; KB-V1 cytotox: inactive; DT40 TDP1 no CPT: -30%; HT1080NT lethal: 9%; DT40 TDP1 CPT: inconclusive; KB-3-1 tox: inactive

What do the screens show for `CCCCn1nc(C(=O)N(C)CC(=O)Nc2ccc(F)c(F)c2F)ccc1=O`?
HT1080 IDH1KD tx: -7%; KB-V1 cytotox: 15µM*; DT40 TDP1 no CPT: 0%; HT1080NT lethal: 10%; DT40 TDP1 CPT: -1%; KB-3-1 tox: inactive

Results for Cn1c(=O)oc2cc(S(=O)(=O)N3CCCC(C(=O)Nc4nccs4)C3)ccc21 (centres undefined) ?
HT1080 IDH1KD tx: -7%; KB-V1 cytotox: inactive; DT40 TDP1 no CPT: 21µM*; HT1080NT lethal: 2%; DT40 TDP1 CPT: inconclusive; KB-3-1 tox: inactive

What do the screens show for `O=C(Cn1cnc2cc([N+](=O)[O-])ccc2c1=O)NCc1ccc(Cl)cc1`?
HT1080 IDH1KD tx: -22%; KB-V1 cytotox: inactive; DT40 TDP1 no CPT: inconclusive; HT1080NT lethal: -28%; DT40 TDP1 CPT: -3%; KB-3-1 tox: inactive

What do the screens show for `CSc1ccc(CN2CCC2(C)C(=O)Nc2cnc3ccccc3c2)cc1` (centres undefined)?
HT1080 IDH1KD tx: 14%; KB-V1 cytotox: inactive; DT40 TDP1 no CPT: inconclusive; HT1080NT lethal: 1%; DT40 TDP1 CPT: inconclusive; KB-3-1 tox: inactive

What do the screens show for `Cc1cc(Cl)c(OCCOCCN2CCNCC2)c(Cl)c1`?
HT1080 IDH1KD tx: -11%; KB-V1 cytotox: inactive; DT40 TDP1 no CPT: 12µM*; HT1080NT lethal: -3%; DT40 TDP1 CPT: inconclusive; KB-3-1 tox: inactive

How did Cc1nc([N+](=O)[O-])c(Br)n1CC(=O)c1ccc(Br)cc1 do in these assays?
HT1080 IDH1KD tx: inconclusive; KB-V1 cytotox: inconclusive; DT40 TDP1 no CPT: 8.2µM*; HT1080NT lethal: 21µM*; DT40 TDP1 CPT: 7.3µM*; KB-3-1 tox: inconclusive

Results for COc1ccc(-n2ccc(-c3sc(NCc4cc(OC)c5c(c4)OCO5)nc3C)n2)cc1 ?
DT40 TDP1 no CPT: inconclusive; DT40 TDP1 CPT: -10%[9.04 µM]
